{
  "source": "PubChem BioAssay AID624169",
  "about": "(The Scripps Research Institute Molecular Screening Center, 2012)",
  "note": "About 2,400 (0.67%) of roughly 360,000 compounds were called active. Only a selection was taken, and actives are over-represented in it overall. Values without a mark were called inactive.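 The calls were made as follows: active = activation above a run cutoff, the mean activation of all tested compounds plus 3 SD (cut at about 14% in these data); inactive = the rest.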",
  "data": [
    {"target": "5-hydroxytryptamine receptor 2A (Mus musculus) (UniProt P35363)", "sequence (P35363 whole entry, looked up)": "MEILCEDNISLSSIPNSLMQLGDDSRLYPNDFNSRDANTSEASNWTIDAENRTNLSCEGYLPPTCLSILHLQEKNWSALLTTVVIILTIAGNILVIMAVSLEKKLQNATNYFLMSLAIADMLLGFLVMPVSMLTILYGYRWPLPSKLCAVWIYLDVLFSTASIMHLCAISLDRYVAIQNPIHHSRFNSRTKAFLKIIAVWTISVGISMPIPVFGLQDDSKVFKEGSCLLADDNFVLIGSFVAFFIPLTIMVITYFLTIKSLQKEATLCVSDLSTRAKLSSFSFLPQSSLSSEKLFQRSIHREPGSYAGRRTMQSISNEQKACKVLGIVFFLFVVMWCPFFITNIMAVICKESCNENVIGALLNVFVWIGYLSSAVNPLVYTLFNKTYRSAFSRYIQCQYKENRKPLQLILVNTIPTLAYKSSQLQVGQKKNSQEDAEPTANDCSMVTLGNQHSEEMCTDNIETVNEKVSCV", "experiment": "activation of mouse 5-HT2A receptor – cell-based, luminescence, primary screen (AID 624169);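 also: 0% = plate median of compound wells and 100% = 30 µM serotonin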", "conditions": "CHO-K1 mHTR2A beta-arrestin complementation, at 7.6 µM, stronger effect = higher value, percent of 30 µM serotonin response", "values": [
      {"smiles": "Cc1ccc(OCc2nnc(NC(=O)OCC(C)C)s2)cc1", "activation": "-4.72%"},
      {"smiles": "COC(=O)[C@]12CCCCC=C1N(Cc1ccc3c(c1)OCO3)C(=O)[C@H](CC(=O)NCc1cccs1)C2", "activation": "7.05%"},
      {"smiles": "CCc1ccc(N2CC(C(=O)Nc3ccc(S(=O)(=O)Nc4nccs4)cc3)CC2=O)cc1", "note": "(stereo not drawn)", "activation": "-3.72%"},
      {"smiles": "Cc1ccc(NS(=O)(=O)c2cccs2)cc1S(=O)(=O)N1CCCCCC1", "activation": "-1.7%"},
      {"smiles": "CCCCNc1c(-c2cccc(Sc3ccc(OC)cc3)c2)nc2ccccn12", "activation": "23.6% (active)"},
      {"smiles": "CC1CCCC(NC(=O)c2cc(-c3ccncc3)nc3ccccc23)C1C", "note": "(stereo not drawn)", "activation": "-0.93%"},
      {"smiles": "O=C(O)c1ccccc1Cc1ccc(F)c2ccccc12", "activation": "-0.35%"},
      {"smiles": "O=C(Nc1ccc(Cl)cc1)c1csc([C@H]2C[C@H](O)[C@@H](CO)O2)n1", "activation": "4.98%"},
      {"smiles": "CCCNC(=O)C1(C)CCN1C(=O)C1(c2ccccc2)CC1", "note": "(stereo not drawn)", "activation": "-0.58%"},
      {"smiles": "Cn1nnnc1-c1cc(Cl)cc(Cl)c1", "activation": "2.61%"},
      {"smiles": "CCn1c(SCC(=O)N2CCCC2=O)nc2ccccc21", "activation": "15.3% (active)"},
      {"smiles": "O=C(COC(=O)CNC(=O)C1CCCCC1)NCc1ccccc1", "activation": "4.87%"},
      {"smiles": "CC(=O)OC(C(=O)NCCc1ccccc1)c1cccnc1", "note": "(stereo not drawn)", "activation": "3.53%"},
      {"smiles": "O=C(Nc1cccc2cccnc12)c1ccc2sc([C@H]3C[C@H](O)[C@@H](CO)O3)nc2c1", "activation": "16.7% (active)"},
      {"smiles": "COCc1cc(C(C)=O)ccc1OC", "activation": "2.94%"},
      {"smiles": "O=C(CN1CCC(O)(c2cccc(C(F)(F)F)c2)CC1)NCCc1ccccc1", "activation": "-1.29%"},
      {"smiles": "COc1ccc(C(=O)c2c(C)oc3cc([N+](=O)[O-])c(O)c([N+](=O)[O-])c23)cc1", "activation": "-5.67%"},
      {"smiles": "O=C(OCc1nnc(-c2ccccc2)o1)c1ccc2c(c1)C(=O)N(CCc1ccccc1)C2=O", "activation": "1.62%"},
      {"smiles": "O=C(CCS(=O)(=O)c1cccc2nsnc12)N1CCN(c2ccccc2F)CC1", "activation": "4.25%"},
      {"smiles": "COc1ccc(-c2nc3cc([N+](=O)[O-])ccc3o2)cc1OC", "activation": "15.3% (active)"},
      {"smiles": "O=C(COC(=O)/C=C/c1cccc(Cl)c1)NCCc1ccccc1", "activation": "-2.95%"},
      {"smiles": "CCCCN(C(=O)COc1ccc(NC(C)=O)cc1)C1CCS(=O)(=O)C1", "note": "(stereo not drawn)", "activation": "-2.25%"},
      {"smiles": "COc1ccc(N2CC(C(=O)NCCN3C(=O)S/C(=C\\c4cccnc4)C3=O)CC2=O)c(OC)c1", "note": "(stereo not drawn)", "activation": "18.4% (active)"},
      {"smiles": "CCCN(CCc1ccccc1)C1CCc2c(O)cccc2C1", "note": "(stereo not drawn)", "activation": "50.6% (active)"},
      {"smiles": "O=C1CCC(C(=O)Nc2ccc(OC(F)F)cc2)N1", "note": "(stereo not drawn)", "activation": "2.5%"},
      {"smiles": "CC(C)c1cc(C(=O)O)on1", "activation": "16.1% (active)"},
      {"smiles": "COC(=O)C[C@H]1C[C@@H]2c3cc(NC(=O)Nc4ccccc4)ccc3O[C@@H]2[C@@H](CO)O1", "activation": "2.06%"},
      {"smiles": "O=C1CCCC(O)=C1C=NCCc1ccccc1", "activation": "2.15%"},
      {"smiles": "CCc1ccc2nc(Nc3ncc(C(C)=O)c(C)n3)nc(C)c2c1", "activation": "-1.39%"},
      {"smiles": "O=C(NCc1ccco1)c1cccn2c(=O)c3c4c(sc3nc12)CCCC4", "activation": "19.5% (active)"},
      {"smiles": "Cc1ccc(C(=O)OCC(=O)N2CCCCCC2)cc1S(=O)(=O)N1CCOCC1", "activation": "4.82%"},
      {"smiles": "CC(C)(C)NC(=O)NC(=O)CN1CCC(Cc2ccccc2)CC1", "activation": "0.69%"},
      {"smiles": "COc1ccc(CN2CC(C(=O)NCCN3CCN(c4ccccc4F)CC3)CC2=O)cc1", "note": "(stereo not drawn)", "activation": "-3.29%"},
      {"smiles": "CCn1c(SCC(=O)NCC2CCCO2)nc2ccccc21", "note": "(stereo not drawn)", "activation": "2.38%"},
      {"smiles": "CC1(Cc2ccccc2C#N)C(=O)Nc2ccc(-c3ccc4[nH]ccc4c3)cc21", "note": "(stereo not drawn)", "activation": "-1.29%"},
      {"smiles": "Cc1ccc(S(=O)(=O)N2CCN(c3ncnc4ccccc34)CC2)cc1", "activation": "16.6% (active)"},
      {"smiles": "CCCC(=O)N=c1sc2cccc(F)c2n1C", "activation": "39.7% (active)"},
      {"smiles": "O=C(NCc1ccccc1)c1ccc(CNc2c(N3CCCC3)c(=O)c2=O)cc1", "activation": "-2.51%"},
      {"smiles": "CCOC(=O)c1cc(-c2ccccc2C)n(Cc2cc(C)no2)n1", "activation": "22.5% (active)"},
      {"smiles": "Nc1cc(C(=O)N2CCN(c3ccccc3Cl)CC2)ccc1N1CC2CC(C1)c1cccc(=O)n1C2", "note": "(stereo not drawn)", "activation": "17.7% (active)"},
      {"smiles": "Nc1c(N(CCO)C(=O)C2CCCCC2)c(=O)[nH]c(=O)n1Cc1ccccc1", "activation": "-0.82%"},
      {"smiles": "COc1cc(Cl)ccc1OCc1cc(C(=O)N(C)CCc2c(C)n[nH]c2C)no1", "activation": "-10.7%"},
      {"smiles": "N#Cc1c(NC(=O)C2CCCO2)sc2c1CCCCC2", "note": "(stereo not drawn)", "activation": "0.23%"},
      {"smiles": "CC1C(C)N(C(=O)CCl)c2ccccc2N1C(=O)CCl", "note": "(stereo not drawn)", "activation": "-1.04%"},
      {"smiles": "CC(=O)c1ccc(OCC(O)CN2CCN(S(=O)(=O)c3cccc(Br)c3)CC2)cc1", "note": "(stereo not drawn)", "activation": "1.8%"},
      {"smiles": "CC(C)COC(=O)n1c(=O)oc2ccc(S(=O)(=O)N3CCCCC3)cc21", "activation": "0.93%"},
      {"smiles": "Cc1ccc(S(=O)(=O)NCc2ccc(C(=O)NC3CCC(C)CC3)cc2)cc1", "note": "(stereo not drawn)", "activation": "-3.68%"},
      {"smiles": "O=C(OCc1cn([C@H]2C[C@H](c3ccccc3)N(C(=O)c3cccs3)C[C@@H]2O)nn1)c1ccccc1", "activation": "0.06%"},
      {"smiles": "O=C(Nc1ccc2c(c1)[C@@H]1C[C@@H](CC(=O)N3CCCCC3)O[C@@H](CO)[C@@H]1O2)NC1CCCCC1", "activation": "15.4% (active)"},
      {"smiles": "O=C(COc1ccc2c(c1)CCC2)N1CCN(c2ccc(F)cc2)CC1", "activation": "-4.42%"},
      {"smiles": "CCCCN1C[C@H](c2ccc(Br)cc2)[C@@H](CC(=O)Nc2ccc(Br)cc2)C1=O", "activation": "5.11%"},
      {"smiles": "O=C(COC(=O)c1cc(S(=O)(=O)N2CCOCC2)ccc1F)NC1CC1", "activation": "20.8% (active)"},
      {"smiles": "CS(=O)(=O)c1ccc(Cl)c(NC(=O)COC(=O)c2cccc(S(=O)(=O)N3CCCC3)c2)c1", "activation": "-2.1%"},
      {"smiles": "COC(=O)c1ccc(CSc2nncn2N)cc1", "activation": "-0.96%"},
      {"smiles": "COC(=O)CC(=O)N1CCN(c2ccc(Cl)c(Cl)c2)CC1", "activation": "34.5% (active)"},
      {"smiles": "Cc1ccc(C(=O)NC2CC(C)(C)NC(C)(C)C2)c(C)c1", "activation": "3.41%"},
      {"smiles": "CCCCNC(=O)C[C@@H]1C[C@@]2(C(=O)OCC)CCC=C2N(Cc2ccco2)C1=O", "activation": "-3.77%"},
      {"smiles": "COc1ccc(S(=O)(=O)NC(C)c2ccccc2)cc1C(=O)N1CCCCC1", "note": "(stereo not drawn)", "activation": "4.88%"},
      {"smiles": "CC(=O)c1cc(CN2CCC(n3nccc3NC(=O)c3ccccc3Cl)CC2)cs1", "activation": "1.51%"},
      {"smiles": "CC1CC(=S)Nc2ccccc2N1Cc1ccccc1", "note": "(stereo not drawn)", "activation": "-4.32%"},
      {"smiles": "CCOC(=O)c1ccc(NC(=O)CS(=O)(=O)c2cn(CC)c3ccccc23)cc1", "activation": "-0.07%"},
      {"smiles": "COCc1cc(=O)oc2cc(NS(=O)(=O)c3ccc(C)cc3)ccc12", "activation": "6.31%"},
      {"smiles": "COC(=O)c1ccc2nc(-c3cccc(Br)c3)c(Cc3ccc(OC)cc3C)n2c1", "activation": "-0.25%"},
      {"smiles": "Cc1c(C(C)(C)O)[nH]c2ccc(C#N)cc12", "activation": "3.5%"},
      {"smiles": "CCOCCOC(=O)C1=C(C)N(C)C(=O)NC1c1ccccc1F", "note": "(stereo not drawn)", "activation": "1.37%"},
      {"smiles": "COc1ccc(C(=O)C[n+]2ccc(C)cc2)cc1", "activation": "-0.16%"},
      {"smiles": "Cc1ccc(OCCC(=O)OCC(=O)N2c3ccccc3NC(=O)C2(C)C)cc1", "activation": "-2.36%"},
      {"smiles": "O=C(NNS(=O)(=O)c1ccccc1C(F)(F)F)c1cc2ncc(C(F)(F)F)cc2s1", "activation": "2.01%"},
      {"smiles": "CCOC(=O)N1CCN(C(=O)C[C@@H]2C[C@@]3(C(=O)OC)CCCCC=C3N(CCC3=CCCCC3)C2=O)CC1", "activation": "-5.86%"},
      {"smiles": "Cc1ccc(Cn2cc(CN3CC(N4CCN(C)CC4)CS3(=O)=O)nn2)cc1", "note": "(stereo not drawn)", "activation": "-3.17%"},
      {"smiles": "O=C(CN1CCOCC1)N1CCCc2c1c(=O)oc1ccc(OCc3ccccc3)cc21", "activation": "-4.24%"},
      {"smiles": "O=C(NCc1ccco1)c1cnn2c(C(F)(F)F)cc(-c3ccco3)nc12", "activation": "0.02%"},
      {"smiles": "O=C(CSc1nnc(N2CCOCC2)n1-c1cccc(F)c1)N1CCN(c2ccccn2)CC1", "activation": "-5.52%"},
      {"smiles": "O=C(c1cccs1)N1CCN(Cc2ccc3c(c2)OCO3)CC1", "activation": "25.9% (active)"},
      {"smiles": "CC(C)(C)NC(=O)Cn1cnc2cc([N+](=O)[O-])ccc2c1=O", "activation": "-0.6%"},
      {"smiles": "CCCNS(=O)(=O)c1ccc(CCC(=O)N2CCCC2)cc1", "activation": "0.26%"},
      {"smiles": "CC(=O)Nc1ccc(C(=O)N(C2=NC(C)CS2)c2ccc(Cl)cc2)cc1", "note": "(stereo not drawn)", "activation": "-3.34%"},
      {"smiles": "CCOc1ccc(/C=C/C(=O)OCC(=O)c2ccccc2OC)cc1OC", "activation": "-3.76%"},
      {"smiles": "CN(C)[C@@H]1C(=O)C(C(N)=O)=C(O)[C@@]2(O)C(=O)C3=C(O)c4c(O)ccc(Cl)c4[C@@H](O)[C@H]3C[C@@H]12", "activation": "15.9% (active)"},
      {"smiles": "O=C(Nc1nnc([C@H]2C[C@H](O)[C@@H](CO)O2)s1)c1cccc(Cl)c1", "activation": "5.77%"},
      {"smiles": "COc1ccc(N)cc1NC(=O)CN1CCOCC1", "activation": "-3.94%"},
      {"smiles": "COc1cc(OC)cc(C(=O)NNC(=O)CCOc2ccccc2OC)c1", "activation": "-0.14%"},
      {"smiles": "Cn1c2c(c(=O)n(C)c1=O)C(c1cccc([N+](=O)[O-])c1)Nc1ccccc1O2", "note": "(stereo not drawn)", "activation": "-3.64%"},
      {"smiles": "Cc1ccc(CN2CCN(/N=C/c3cccnc3)CC2)c(C)c1", "activation": "-3.83%"},
      {"smiles": "Nc1c(C(=O)O)cnn1-c1ccccc1", "activation": "2.02%"},
      {"smiles": "O=C(Nc1cccc2c1CCCC2)C1CCN(C(=O)NC2CCCCC2)CC1", "activation": "2.77%"},
      {"smiles": "CCN(CC(=O)Nc1cccc(S(=O)(=O)N2CCCCC2)c1)Cc1ccccc1", "activation": "-11.3%"},
      {"smiles": "O=C(O)CN(Cc1ccco1)S(=O)(=O)c1ccc(F)cc1", "activation": "-0.4%"}
    ]}
  ]
}
